Measurements reported in PubChem BioAssay AID588778 (Southern Research Institute, 2011).
Among all 10,000 compounds or so, fewer than 10 were called active. How the calls were made is not given here. A selection follows.

Assay: Vibrio cholerae motility inhibitors, OD read-out (AID 588778)
Conditions: stronger effect = higher value
[1] = measured here: bacterial viability at 10 ug/mL

Compound | inhibition (concentration not given here) | inhibition [1] [%]
Cc1ccc(OCc2nnc(SCC(=O)N3CCc4ccccc43)n2N)cc1C | -18.2% (inactive) | -12.3
C=C1C2(C(=O)Nc3nc4ccc(Br)cc4s3)CCC(C2)C1(C)C (stereo not drawn) | -2.38% (inactive) | -1.19
Cc1cc(Cl)c(OCCOCCn2cnc3ccccc3c2=O)c(Br)c1 | 4.18% (inactive) | -5.62
Cc1c(N2C(=O)C3C4C=CC(C5CC45)C3C2=O)c(=O)n(-c2ccccc2)n1C (stereo not drawn) | -7.28% (inactive) | -4.46
COc1ccc(NC(=S)N2CCCC2C(=O)N2CCCC2)cc1 (stereo not drawn) | 41.3% (inactive) | 7.73
CN(C)C(=O)c1ccccc1C(=O)N(C)C | -3.26% (inactive) | 34.3
C[C@@H](NC(=O)C1CCN(Cc2cccc(Cl)c2)CC1)c1ccccc1 | 19.5% (inactive) | 5.13
Cc1cccc(C(=O)Nc2ccc(I)cc2C(=O)N2CCCC2)c1 | -0.8% (inactive) | -1.35
C=CCn1c(SCC(=O)Nc2c(C)cc(I)cc2C)nnc1-c1ccco1 | 5% (inactive) | -2.52
COc1cccc(-c2cc(C(F)(F)F)n3ncc(C(=O)OC(C)C)c3n2)c1 | 14.1% (inactive) | 15.9
Cc1cc(Br)c(NC(=O)CSc2ccc(Cl)cc2)cc1C | -1.15% (inactive) | 5.67
COc1ccc(N(C)NC(=O)Cc2ccccc2)cc1 | 16.7% (inactive) | 4.27
O=C(CC(NCc1ccccn1)C(=O)O)Nc1ccc(Cl)cc1 (stereo not drawn) | 4.17% (inactive) | -9.2
COCc1cc(CN2CCCCC2)c(O)c2ncccc12 | 34% (inactive) | 5.26
COc1cc(C(=O)Nc2nnc(-c3sccc3C)s2)cc(OC)c1OC | -3.78% (inactive) | -6.72
OCC(CO)(CO)NCC(O)CN1c2ccccc2Sc2ccccc21 (stereo not drawn) | 3.65% (inactive) | -1.83
c1cncc(Nc2nc(-c3cccs3)cs2)c1 | 13.2% (inactive) | -2.87
COc1ccc(Cl)cc1NC(=S)Nc1cccc(C)n1 | -27.1% (inactive) | -16.2
COc1ccc(C(=O)Nc2ncccc2O)cc1 | 10.3% (inactive) | 2.51
S=C(NCc1ccco1)NNC(=S)Nc1ccc(Cl)cc1 | 13.3% (inactive) | 5.16
CCCC(=O)c1ccc(N2CCN(C(=O)c3ccccc3Br)CC2)c(F)c1 | 1.55% (inactive) | 4.06
COC(=O)C1=CN(c2ccc(F)c(F)c2)C=C(C(=O)OC)C1c1cc(OC)ccc1OC | -1.54% (inactive) | -3.16

Compound | inhibition (concentration not given here) | inhibition [1] [%]
Cc1sc(NCc2cc(Cl)ccc2O)nc1-c1ccc(F)cc1 | 14% (inactive) | -2.93
O=C(Oc1ccc(Cl)cc1Br)c1ccc(F)cc1 | -4.46% (inactive) | -5.02
COc1c(S(=O)(=O)N2CCCN(S(=O)(=O)c3ccc(Cl)c(Cl)c3OC)CC2)ccc(Cl)c1Cl | 8.96% (inactive) | 22.4
COc1cc(NC(=O)CS)cc(OC)c1 | -28.8% (inactive) | -11
CC(CCc1ccccc1)NC(=O)c1cccnc1 (stereo not drawn) | 14.2% (inactive) | -1.57
CCOc1ccc(-n2nc3ccc(NC(=S)NC(=O)CC)cc3n2)cc1 | -22.2% (inactive) | -6.24
CC1(C)CC(=O)C2=C(C1)NC(Nc1nc3ccccc3s1)=NC21C(=O)Nc2ccccc21 (stereo not drawn) | 5.23% (inactive) | -0.54
O=C(CCC(=O)Nc1ccccc1Cl)NNC(=S)NCc1ccco1 | 7.34% (inactive) | 30.6
O=C(CCCOc1ccc(Cl)cc1Cl)N1CCN(Cc2ccc3c(c2)OCO3)CC1 | 15.4% (inactive) | 5.35
CCc1[nH]nc2c1C1(CN3CCC1CC3)C(C#N)=C(N)O2 (stereo not drawn) | -3.07% (inactive) | -0.3
CCN1C(=O)Cc2cc(S(N)(=O)=O)ccc21 | 13.3% (inactive) | 0.76
O=C(NCCc1ccccc1)c1ccc(CNS(=O)(=O)c2cccc(Cl)c2)cc1 | -4.41% (inactive) | -10.6
Cc1ccc(NC(NC=O)C(Cl)(Cl)Cl)c(C)c1 (stereo not drawn) | 1.46% (inactive) | 2.8
CCc1cc(C(=O)OC)c(NC(=O)c2cc(Br)cs2)s1 | 6.03% (inactive) | 1.94
Cc1cccc(C)c1N1CCN(C(=O)N2CCCCC2)CC1 | 8.63% (inactive) | -4.82
COc1ccc(-c2csc3ncnc(SCc4c(C)noc4C)c23)cc1 | 24.7% (inactive) | 4.67
Cc1cc2ccccc2n2c(SCC(=O)c3ccc4c(c3)OCCO4)nnc12 | 0.44% (inactive) | -5.11
O=C(c1cccs1)N1C(=O)c2cccc3c(S(=O)(=O)N4CCCC4)ccc1c23 | 11.6% (inactive) | -0.47
CCSc1nnc(NC(=O)c2csc3ccccc23)s1 | -5.35% (inactive) | -4.62
COc1cc(SC)ccc1C(=O)Nc1cccc(C(F)(F)F)c1 | 0.295% (inactive) | -4.94
CCOC(=O)c1nnc2ccnn2c1N | -20.5% (inactive) | -4.37
Cc1csc(NC(=O)CSc2nc3c(c(C(F)(F)F)c2C#N)CCC3)n1 | 4.09% (inactive) | 1.86
